The results in this text go back to PubChem BioAssay (NCI).

Common to all, as to assay: NCI-60 one-dose screen, 48 h (100 = growth as untreated, 0 = no growth, -100 = all killed)
The test system of assay [1] is HT29 colon. The settings on record: 10 µM unless noted.
In assay [2] the test system is SNB-75 CNS. The settings on record: 10 µM unless noted.
In assay [3] the test system is SNB-19 CNS. The following applies: 10 µM unless noted.
Assay [4] has as its system U251 CNS. The following applies: 10 µM unless noted.
Assay [5] deals with PC-3 prostate. The following applies: 10 µM unless noted.
The subject of assay [6] is SK-MEL-5 melanoma. The following applies: 10 µM unless noted.
Assay [7] deals with UACC-62 melanoma. The following applies: 10 µM unless noted.
Assay [8] concerns LOX IMVI melanoma. The settings on record: 10 µM unless noted.
For assay [9], the system named is SK-MEL-28 melanoma. The following applies: 10 µM.
The subject of assay [10] is SK-MEL-2 melanoma. The following applies: 10 µM unless noted.
Assay [11] deals with SN12C renal. The following applies: 10 µM unless noted.
Assay [12] deals with UO-31 renal. The settings on record: 10 µM unless noted.
The subject of assay [13] is TK-10 renal. The settings on record: 10 µM unless noted.
The test system of assay [14] is ACHN renal. The following applies: 10 µM unless noted.
For assay [15], the system named is CAKI-1 renal. The settings on record: 10 µM unless noted.
Assay [16] relates to A498 renal. The settings on record: 10 µM unless noted.
Assay [17] deals with CCRF-CEM leukemia. The settings on record: 10 µM unless noted.
Assay [18] deals with MOLT-4 leukemia. The settings on record: 10 µM unless noted.
The test system of assay [19] is SR leukemia. The settings on record: 10 µM unless noted.

The panel holds about 83,000 compounds, 20% with a hit somewhere; the sample as a whole holds those more often.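 Values shown are percent growth following 48 h exposure of cells in 96-well plates to a single concentration of compound; below 10 was considered active.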 Values without a mark were called inactive. Activity calls are given as the source filed them.

With `COc1cc(NC(=O)CCSc2nc3ccccc3c(=O)n2CCc2ccccn2)cc(OC)c1OC`, the growth in [1] was 102%; in [2] it was 8.5% (active); in [3], 98.6%; in [4], 85.1%; in [5], 81.6%; in assay [6], 87.8%. The growth in assay [7] was 84%; in assay [8], 94.8%; in [9], 83.3%; in assay [10], 92.4%; in assay [11] it was 92.8%; in assay [12], 85%. Further, the growth in [13] was 111%; in [14], 91%; in assay [15] it was 89%; in assay [16] it was 74.7%; in [17] it was 83.2%; in assay [18], 87.6%.
For the molecule `COc1cccc(C(=O)NC(c2ccc(C)cc2)c2cc(Cl)c3cccnc3c2O)c1` (stereo not given), the growth in [1] was 24.1%; in assay [2], 28.8%; in [3], 12.5%; in assay [4] it was 3.81% (active); in assay [5], 22.8%; in assay [6] it was -56.8% (active). Further, the growth in [7] was -20% (active); in assay [8] it was 6.79% (active); in assay [9], 44%; in assay [10], 22.8%; in assay [11] it was 12.6%; in [12] it was -18.9% (active). Also, the growth in assay [13] was 27%; in assay [14] it was 10.6%; in assay [15] it was -3.64% (active); in assay [16], 23.1%; in [17], 8.88% (active); in assay [18], 11.4%. Also, the growth in [19] is 11.3%.
Take `O=C1c2ccc3c4c(ccc(c24)C(=O)N1CCCCO)C(=O)N(CCCCO)C3=O`: the growth was 10.9% in assay [1]; 54.2% in assay [2]; 91.4% in assay [3]; 72.3% in assay [4]; 63% in [5]; 78.4% in assay [6]. For the same molecule, the growth in assay [7] is 79.6%; in assay [8], 59.9%; in [9] it was 15.6%; in assay [10] it was 58.1%; in assay [11], 72%; in [12], 24.4%. Further, the growth in [13] was 22.5%; in assay [14] it was 43.9%; in [15] it was 35.4%; in assay [16] it was 56.2%; in [17] it was 6.38% (active); in [18] it was 22.5%. The growth in assay [19] was 5.37% (active).
`c1ccc2cc3c(Nc4ccc(N5CCOCC5)cc4)ccnc3cc2c1`: the growth in assay [1] was 98.1%; in [2], 101%; in assay [3], 94.3%; in [4], 94.7%; in assay [5] it was 81.8%; in assay [6] it was 89.6%. For the same molecule, the growth in [7] was 95.6%; in assay [8], 96.6%; in [9], 111%; in assay [10], 101%; in assay [11], 94.5%; in assay [12], 81.2%. Also, the growth in [13] is 107%; in assay [14], 94.8%; in assay [15], 92.8%; in assay [16] it was 77.6%; in [17], 77.4%; in assay [18], 78.1%. Also, the growth in assay [19] was 81.3%.
`CCOC(=O)c1cc2c(n1Cc1ccccc1OC)-c1oncc1CCC2`: the growth was 10.1% in assay [1]; -2.26% (active) in assay [2]; 59.6% in [3]; 36.7% in assay [4]; 30.8% in assay [5]; 6.57% (active) in [6]. The growth in assay [7] was 26.5%; in [8] it was 45.5%; in [9], 44.8%; in [10], 27.5%; in assay [11], 53.3%; in assay [12] it was 45.2%. Besides, the growth in assay [13] was 59.4%; in assay [14], 53.4%; in assay [15], 35.8%; in [16] it was -2.62% (active); in assay [17], 8.18% (active); in assay [18], 28.4%. In assay [19], the growth is 4.65% (active).
Consider `COc1cc(C(C)n2cc(-c3ccccc3)nn2)ccc1OC1CCCCC1` (stereo not given), for which the growth in assay [1] is 82.3%; in assay [2], 68.1%; in [3], 68.7%; in assay [4] it was 81%; in [5], 69.6%; in assay [6], 29.9%. The growth is 55.7% in assay [7]; 63.1% in assay [8]; 95.1% in [9]; 92.8% in assay [10]; 67.7% in assay [11]; 56.9% in [12]. Moreover, the growth in assay [13] is 75.3%; in assay [14], 51.1%; in assay [15], 48.7%; in [16], 49.3%; in assay [17], 55.3%; in [18], 50.1%.
Turning to `O=NN(Cc1cccnc1)C(=O)NC1CCCCC1`, the growth in assay [1] is 103%; in assay [2], 84.7%; in assay [3], 102%; in [4], 97.4%; in [5] it was 98.7%; in assay [6], 102%. Further, the growth in assay [7] is 110%; in assay [8], 103%; in assay [9], 104%; in [10], 119%; in [11], 98.9%; in [12], 90%. The growth was 114% in [13]; 96.5% in assay [14]; 93.9% in assay [15]; 103% in [16]; 102% in assay [17]; 111% in [18]. The growth in assay [19] is 99.7%.
Turning to `COc1ccc(/C=C2\N=C(c3ccccc3)N(c3ccc(-c4nc5ccc(C)cc5s4)cc3)C2=O)cc1`, the growth was 88.9% in assay [1]; 69.9% in assay [2]; 84.3% in assay [3]; 81.2% in assay [4]; 63.1% in assay [5]; 85.3% in assay [6]. Besides, the growth in [7] was 73.2%; in assay [8] it was 98.2%; in [9], 114%; in [10], 85.2%; in assay [11] it was 64.3%; in assay [12] it was 34.2%. Besides, the growth was 104% in [13]; 80.7% in assay [14]; 61.9% in assay [15]; 93.6% in assay [16]; 61.9% in assay [17]; 45.9% in [18]. Moreover, the growth in [19] is 80.2%.
